Data: PubChem BioAssay AID651692 (Broad Institute, 2012)
Results with a measured potency or affinity are listed apart. Active and inactive are the calls of the source.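 Rule for the calls: active = fitted half-maximal concentration for loss of cell signal no higher than twice the top valid tested concentration; inconclusive = flat curve at 30 to 70% inhibition, or poor fit; inactive = flat within 30%, signal rise, or potency above limit.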

Test: MDA-MB-231 cell growth inhibition, dose response, cytotoxicity control for RAD54 inhibitor project, CellTiter-Glo luminescence, cherry-pick (AID 651692);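 note: more negative values mean stronger loss of viable cell signal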
Details: MDA-MB-231 viability, 24 h; series mostly up to 26 µM

Row | SMILES | outcome
1 | NNC(=O)c1oc2nc(-c3cccs3)cc(-c3ccco3)c2c1N | inactive
2 | CN(C)CCCNc1nc2cc(-c3cccc(Cl)c3)sc2c(=O)n1C | inactive
3 | CCN1CCN(c2cc(C)c3cc(NC(=S)N4CCCCC4)ccc3n2)CC1 | inactive
4 | COC(=O)Nc1nnc(COc2ccccc2)s1 | inactive
5 | COc1cc(NC(=O)c2cccnc2Sc2ccc(C)c(C)c2)cc(OC)c1OC | inactive
6 | NC1CCN(c2c(F)cc3c(=O)c(C(=O)O)cn(C4CC4)c3c2Cl)C1 (centres undefined) | inactive
7 | Cn1c(NCCN2CCCC2)nc2cc(-c3ccsc3)sc2c1=O | inactive
8 | CCOC(=O)c1c(NC(=O)c2ccc(S(=O)(=O)N3CCOCC3)cc2)sc2c1CCN(C(C)C)C2 | inactive
9 | COc1ccc(C(=O)Nc2cc(C)c(NC(=O)c3ccccc3OC)cn2)cc1 | inactive
10 | CCOC(=O)c1[nH]c2cc3c(cc2c1CCCN1C(=O)c2ccccc2C1=O)OCCO3 | inactive
11 | Cc1ccc2nc3c(c(N)c2c1)CCN3c1ccccc1 | inactive
12 | Cc1c(-c2cc(Br)ccc2O)nc2cc3c(cc2c1C)OCO3 | inactive
13 | Nc1c2ccccc2nc2ccccc12 | inactive
14 | COc1ccccc1Nc1nc(NCCCN(C)C)nc(N)c1[N+](=O)[O-] | inactive
15 | COc1cccc2c1-c1c(O)cccc1C2=O | inactive
16 | COc1ccccc1NC(=O)CNC(=O)c1ccccc1 | inactive
17 | COc1cc2nc(N3CCNCC3)nc(N)c2cc1OC | inactive
18 | CN(C)CCNc1ncnc2sc(-c3ccccc3)cc12 | inactive
19 | CN(C)CCCNc1nc2cc(-c3ccc4c(ccn4C)c3)sc2c(=O)n1C | inactive
